Measured values: PubChem BioAssay (Tox21)
Records with an inconclusive call do not appear. Activity calls are given as the source filed them. Unless noted, calls follow the shape of the dose curve; as a rule, active = well fitted curve in the direction sought with a large enough effect in the repeat runs; inconclusive = weak or mixed curves; inactive = no such curve, though single readings can be large; an effect the other way counts as inactive or inconclusive.

Experiments:
[1] = qHTS assay to identify small molecule agonists of the hypoxia (HIF-1) signaling pathway (AID 1224846; active = well fitted activation curve with a large enough effect in the signal ratio in the repeat runs, not every such curve was filed as active; the % refers to the signal ratio)
Procedure, shortened: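 Compounds added to ME-180 cells carrying hypoxia-response-element beta-lactamase reporter (0.5% dialyzed FBS, 5 h preplating), 17 h at 37C; agonist activity detected by CCF4-AM B/G FRET read-out.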

[2] = qHTS assay to identify small molecule agonists of H2AX - cell viability counter screen (AID 1224847; calls by dose curve; also: nearly all actives have a fitted effect of over 30% in size; also: potency is read from the fitted curve at half-maximal effect)
Procedure, shortened: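 After overnight plating of 1000 CHO-K1 cells per well, a 15-concentration compound series was applied for 3 hr at 37C. Luminescence from CellTiter-Glo, read following 30 min at room temperature, reflected cell viability.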

[3] = qHTS RealTime-Glo MT Cell Viability Assay in HepG2 cells - 24 hour (AID 1224867); also: nearly all actives have a fitted effect of over 50% in size; also: potency is read from the fitted curve at half-maximal effect
Procedure, shortened: (§1)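 Cell number in HepG2 cultures estimated from NanoLuc luminescence generated by metabolic reduction of a prosubstrate by living cells. The homogeneous, nonlytic format allowed repeated reads at 0, 8, 16, 24, 32 and 40 h of compound exposure.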

[4] = qHTS RealTime-Glo MT Cell Viability Assay in HEK293 cells - 32 hour (AID 1224868); also: nearly all actives have a fitted effect of over 50% in size; also: potency is read from the fitted curve at half-maximal effect
Procedure, shortened: (§2)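 Homogeneous bioluminescent viability format in HEK293 cells (600 cells/well). Following 5 h at 37 C/5% CO2, 23 nL compound was pintooled; the signal was measured repeatedly during 40 h incubation.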

[5] = A CellTox Green Cytotoxicity Assay to monitor cytotoxicity in HEK293 cells - 0 hour (AID 1224869); also: nearly all actives have a fitted effect of over 50% in size; also: potency is read from the fitted curve at half-maximal effect
Procedure, shortened: (§3)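 Fluorescence from a DNA-binding dye excluded by viable cells was measured repeatedly in the same HEK293 wells (600 cells/well) during continuous compound exposure at 37 C. Each assay gives one read point: 0, 8, 16, 24, 32 or 40 h.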

[6] = qHTS RealTime-Glo MT Cell Viability Assay in HepG2 cells - 40 hour (AID 1224870); also: nearly all actives have a fitted effect of over 50% in size; also: potency is read from the fitted curve at half-maximal effect
Procedure, shortened: (§4)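 HepG2 cells (600/well) mixed with RealTime-Glo MT reagent, settled 5 h at 37 C/5% CO2 before compound addition. Nonlytic NanoLuc luminescence from viable-cell prosubstrate reduction read repeatedly during 40 h treatment at 37 C.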

[7] = A CellTox Green Cytotoxicity Assay to monitor cytotoxicity in HEK293 cells - 40 hour (AID 1224871); also: nearly all actives have a fitted effect of over 45% in size; also: potency is read from the fitted curve at half-maximal effect
Procedure, shortened: as §3

[8] = qHTS RealTime-Glo MT Cell Viability Assay in HEK293 cells - 16 hour (AID 1224872); also: nearly all actives have a fitted effect of over 50% in size; also: potency is read from the fitted curve at half-maximal effect
Procedure, shortened: as §2

[9] = qHTS RealTime-Glo MT Cell Viability Assay in HepG2 cells - 8 hour (AID 1224873); also: nearly all actives have a fitted effect of over 55% in size
Procedure, shortened: as §4

[10] = qHTS RealTime-Glo MT Cell Viability Assay in HEK293 cells - 40 hour (AID 1224874); settings: RealTime-Glo luminescence; max response: active compounds read low; also: nearly all actives have a fitted effect of over 50% in size; also: potency is read from the fitted curve at half-maximal effect
Procedure, shortened: (§5)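 Luminescence, which tracks viable cell number through reduction of the prosubstrate to a NanoLuc substrate, was read over continuous 37 C culture. Cells (600/well) were premixed with reagent and rested 5 h before 23 nL of compound in DMSO was pinned.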

[11] = A CellTox Green Cytotoxicity Assay to monitor cytotoxicity in HEK293 cells - 24 hour (AID 1224875); also: nearly all actives have a fitted effect of over 45% in size; also: potency is read from the fitted curve at half-maximal effect
Procedure, shortened: as §3

[12] = A CellTox Green Cytotoxicity Assay to monitor cytotoxicity in HepG2 cells - 16 hour (AID 1224876); also: nearly all actives have a fitted effect of over 45% in size; also: potency is read from the fitted curve at half-maximal effect
Procedure, shortened: (§6)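 Real-time cytotoxicity: fluorescence of a cell-impermeant cyanine dye binding DNA of dead HepG2 cells, measured repeatedly (0–40 h) during compound exposure at 37 C. Cells seeded 600/well with reagent, dosed after 5 h.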

[13] = qHTS RealTime-Glo MT Cell Viability Assay in HepG2 cells - 32 hour (AID 1224877); also: nearly all actives have a fitted effect of over 55% in size; also: potency is read from the fitted curve at half-maximal effect
Procedure, shortened: as §1

[14] = A CellTox Green Cytotoxicity Assay to monitor cytotoxicity in HepG2 cells - 24 hour (AID 1224878); also: nearly all actives have a fitted effect of over 45% in size; also: potency is read from the fitted curve at half-maximal effect
Procedure, shortened: as §6

[15] = A CellTox Green Cytotoxicity Assay to monitor cytotoxicity in HepG2 cells - 40 hour (AID 1224879); also: nearly all actives have a fitted effect of over 40% in size; also: potency is read from the fitted curve at half-maximal effect
Procedure, shortened: as §6

[16] = qHTS RealTime-Glo MT Cell Viability Assay in HEK293 cells - 0 hour (AID 1224880)
Procedure, shortened: as §5

[17] = A CellTox Green Cytotoxicity Assay to monitor cytotoxicity in HEK293 cells - 32 hour (AID 1224881); also: nearly all actives have a fitted effect of over 40% in size; also: potency is read from the fitted curve at half-maximal effect
Procedure, shortened: as §3

[18] = A CellTox Green Cytotoxicity Assay to monitor cytotoxicity in HepG2 cells - 0 hour (AID 1224882); also: nearly all actives have a fitted effect of over 35% in size; also: potency is read from the fitted curve at half-maximal effect
Procedure, shortened: as §6

[19] = qHTS assay to identify small molecule antagonists of the estrogen related receptor (ERR) signaling pathway from Tox21 library (AID 1224848); also: nearly all actives have a fitted effect of over 50% in size
Procedure, shortened: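 Compounds dissolved in DMSO are pin-transferred onto ERR reporter cells (2,000 per well) that have settled for 6 h at 37 C. Plates then incubate 18 h at 37 C before ONE-Glo luciferase reagent and a luminescence read 30 min later.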

[20] = qHTS assay to identify small molecule agonists of the estrogen related receptor (ERR) signaling pathway from Tox21 library (AID 1224849; calls by dose curve; also: nearly all actives have a fitted effect of over 15% in size); settings: ERR reporter cell line, ONE-Glo luciferase, 18 h; at 92.4 µM (top of the series) unless noted
Procedure, shortened: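 Luminescent agonist read-out (One-Glo, 30-minute room-temperature incubation) following 18-hour compound treatment at 37 C of the ERR cell line, which had been plated 6 hours before dosing.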
% is scaled to controls: 0 for no effect and ±100 for the full control effect.

CCCCCCCCCCCCCc1ccccc1
inactive: outcome [1] | Potency [2] | Potency [3] | Potency [4] | Potency [5] | Potency [6] | Potency [7] | Potency [8] | Potency [9] | max response [10] -7.71% | Potency [11] | Potency [12] | Potency [13] | Potency [14] | Potency [15] | Potency [16] | Potency [17] | Potency [18]

CCc1cccc(CC)c1N(COC)C(=O)CS(=O)(=O)O
inactive: outcome [1] | Potency [2] | Potency [19] | Potency [3] | Potency [4] | Potency [6] | Potency [7] | Potency [8] | Potency [9] | max response [10] 20.8% | Potency [11] | Potency [12] | Potency [13] | Potency [14] | Potency [15] | Potency [16] | Potency [17] | Potency [18]

CCN(CC)c1cccc(C)c1
inactive: outcome [1] | Potency [2] | Potency [19] | Potency [3] | Potency [4] | Potency [5] | Potency [6] | Potency [7] | Potency [8] | Potency [9] | max response [10] -4.54% | Potency [11] | Potency [13] | Potency [14] | Potency [15] | Potency [16] | Potency [17] | Potency [18]

CC1(C)COCN1
inactive: outcome [1] | Potency [2] | Potency [19] | activity change, positive = activation [20] 5.19% | Potency [3] | Potency [4] | Potency [8] | Potency [9] | max response [10] -0.12% | Potency [12] | Potency [13] | Potency [14] | Potency [15] | Potency [16] | Potency [18]

Cc1ccc2ccc3cccc4ccc1c2c34
inactive: outcome [1] | Potency [2] | activity change, positive = activation [20] -32.5% | Potency [3] | Potency [5] | Potency [6] | Potency [8] | Potency [9] | Potency [11] | Potency [12] | Potency [13] | Potency [14] | Potency [15] | Potency [16] | Potency [17]

CCC1CCCCC1
inactive: outcome [1] | Potency [2] | Potency [19] | activity change, positive = activation [20] 11.4% | Potency [3] | Potency [4] | Potency [6] | Potency [7] | Potency [8] | Potency [9] | Potency [11] | Potency [13] | Potency [14] | Potency [15] | Potency [16] | Potency [17] | Potency [18]

Cc1cncc(C)c1
inactive: outcome [1] | Potency [2] | Potency [19] | Potency [3] | Potency [4] | Potency [6] | Potency [8] | Potency [9] | max response [10] 0.584% | Potency [12] | Potency [13] | Potency [14] | Potency [15] | Potency [16] | Potency [18]

CCCCCCCCCCOCC(O)CN (configuration not stated)
inactive: outcome [1] | activity change, positive = activation [20] -64% [at 42.5 µM] | Potency [5] | Potency [18]
active: Potency [2] 55.2 µM | Potency [3] 15.1 µM | Potency [4] 23.9 µM | Potency [6] 15.1 µM | Potency [7] 26.8 µM | Potency [8] 23.9 µM | Potency [10] 23.9 µM | Potency [11] 23.9 µM | Potency [13] 15.1 µM | Potency [14] 15.1 µM | Potency [15] 15.1 µM

Cn1cccc1
inactive: outcome [1] | Potency [2] | Potency [19] | Potency [3] | Potency [4] | Potency [5] | Potency [7] | Potency [8] | Potency [9] | max response [10] 10.4% | Potency [11] | Potency [12] | Potency [13] | Potency [14] | Potency [15] | Potency [16] | Potency [17] | Potency [18]

CCCC(=O)OCC(COC(=O)CCC)OC(=O)CCC
inactive: outcome [1] | Potency [2] | Potency [19] | activity change, positive = activation [20] -2.08% | Potency [3] | Potency [4] | Potency [5] | Potency [7] | Potency [8] | Potency [9] | Potency [11] | Potency [12] | Potency [13] | Potency [14] | Potency [15] | Potency [16] | Potency [17] | Potency [18]

O=CC1CC1
inactive: outcome [1] | Potency [2] | Potency [3] | Potency [4] | Potency [5] | Potency [6] | Potency [7] | Potency [8] | Potency [9] | max response [10] 12% | Potency [11] | Potency [12] | Potency [13] | Potency [14] | Potency [15] | Potency [16] | Potency [17] | Potency [18]

Brc1ccccn1
inactive: outcome [1] | Potency [2] | Potency [3] | Potency [4] | Potency [5] | Potency [6] | Potency [7] | Potency [8] | Potency [9] | max response [10] -0.513% | Potency [11] | Potency [12] | Potency [13] | Potency [14] | Potency [15] | Potency [16] | Potency [17] | Potency [18]

C=CC(C)(CCC=C(C)C)OC(=O)/C=C/c1ccccc1 (configuration not stated)
active: Potency [5] 38.9 µM | Potency [7] 38.9 µM | Potency [11] 27.5 µM | Potency [12] 27.5 µM | Potency [14] 38.9 µM | Potency [15] 43.6 µM | Potency [17] 38.9 µM | Potency [18] 27.5 µM
inactive: outcome [1] | Potency [2] | Potency [3] | Potency [4] | Potency [8] | max response [10] -2.78% | Potency [13] | Potency [16]

O=C(O)CCCCCCC(=O)O
inactive: outcome [1] | Potency [2] | Potency [3] | Potency [4] | Potency [5] | Potency [7] | Potency [8] | Potency [9] | max response [10] 12.4% | Potency [11] | Potency [12] | Potency [13] | Potency [14] | Potency [15] | Potency [16] | Potency [17] | Potency [18]

CCc1ccc(C)nc1
inactive: outcome [1] | Potency [2] | Potency [3] | Potency [4] | Potency [5] | Potency [7] | Potency [8] | Potency [9] | max response [10] -9.25% | Potency [11] | Potency [12] | Potency [14] | Potency [15] | Potency [16] | Potency [17] | Potency [18]
